Test results published in PubChem BioAssay (NCATS).
Values joined by “and” are separate entries in the source; they are usually repeats but may differ in a detail not shown here. Equal values may be shown once. Inconclusive results are not listed. Where a structure was tested more than once in an assay, its records may differ in their call. Active and inactive are the calls of the source. Unless noted, calls follow the shape of the dose curve; as a rule, active = well fitted curve in the direction sought with a large enough effect in the repeat runs; inconclusive = weak or mixed curves; inactive = no such curve, though single readings can be large; an effect the other way counts as inactive or inconclusive.

tested on: not listed separately; test: Primary qHTS for small molecule stabilizers of the endoplasmic reticulum resident proteome: Secreted ER Calcium Modulated Protein (SERCaMP) assay (AID 1508630; active = well fitted curve in the direction sought with a large enough effect; an effect the other way counts as inactive or inconclusive; as to activity change, negative = inhibition: % is scaled to controls: 0 for no effect and ±100 for the full control effect); details: SH-SY5Y GLuc-SERCaMP (Gaussia luciferase released on ER calcium loss) secretion, thapsigargin, luminescence; series mostly up to 38.4 µM; activity change, negative = inhibition: at the top concentration
Method in brief: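 The SH-SY5Y reporter protocol was run at 3 concentrations up to 38.3 uM (primary) or 11 concentrations (follow-up): 16 h compound, 100 nM thapsigargin for 4 h, then extracellular luciferase luminescence.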
Potency is read from the fitted curve at half-maximal effect.

Row | Structure (SMILES) | activity change, negative = inhibition | Potency
1 | CC(=O)SCC[N+](C)(C)C | -20.7% (inactive) | –
2 | CN=c1nc(-c2ccccc2)n(-c2ccccc2)s1 | 102% (inactive) | –
3 | CC(=O)/C=C1\C(=O)N(C)c2ccccc21 | 253% (inactive) | –
4 | Nc1nc(SCc2ccc([N+](=O)[O-])cc2)c2ncn([C@@H]3O[C@H](CO)[C@@H](O)[C@H]3O)c2n1 | – | inactive
5 | O=C1C(SCCO)=C(SCCO)C(=O)c2ccccc21 | – | 25.1 µM (active)
6 | O=C(O)c1cc(=O)c2ccccc2[nH]1 | 7.31% (inactive) | –
7 | CNC(=O)[C@H]1O[C@@H](n2cnc3c(NCc4ccc(N)cc4)ncnc32)[C@H](O)[C@@H]1O | -22.4% (inactive) | –
8 | NO | -23.9% (inactive) | –
9 | COc1cc(C(O)CO)ccc1OS(=O)(=O)O (stereo not drawn) | -9.88% (inactive) | –
10 | Cn1c(=O)c2[nH]c(-c3ccccc3)nc2n(C)c1=O | -10.5% (inactive) | –
11 | NCCCCC(=O)O | 19.8% (inactive) | –
12 | COc1ccc2c(c1)CCC1C2CC[C@@]2(C)C1CC[C@@H]2NCCCCCCN1C(=O)CCC1=O (stereo partly drawn) | -7.37% (inactive) | –
13 | Fc1cccc(/C=N/N=C/c2cccc(F)c2)c1 | -20.9% (inactive) | –
14 | O=C(O)CNC(=O)C(CS)Cc1ccccc1 (stereo not drawn) | – | inactive
15 | Brc1c(Br)c(Br)c2n[nH]nc2c1Br | – | inactive
16 | Nc1nc(Cl)nc2c1ncn2[C@@H]1O[C@H](COP(=O)(O)OP(=O)(O)OP(=O)(O)O)[C@@H](O)[C@H]1O | 21% (inactive) | –
17 | Nc1ncnc2c1ncn2[C@@H]1O[C@H](COP(=O)(O)CP(=O)(O)OP(=O)(O)O)[C@@H](O)[C@H]1O | – | inactive
18 | O=C1NC(=O)/C(=C/c2ccc(-c3ccc(F)cc3O)o2)S1 | -18.4% (inactive) | –
19 | C[N+](C)(C)CCOP(=O)(O)OP(=O)([O-])OC[C@H]1O[C@@H](n2ccc(N)nc2=O)[C@H](O)[C@@H]1O | -3.35% (inactive) | –

tested on: not listed separately; test: A High-Content qHTS Against Drug Library for the Identification of Small Molecules that Inhibit DYT1 Early Onset Primary Dystonia-Associated Cell Pathology (AID 1645839; calls by dose curve); details: HEK293 Flp-In EGFP-delE TorsinA, punctate imaging, 48 h; series mostly up to 46.1 µM; % pathology change, negative = correction: at the top concentration
Method in brief: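 Cells were seeded and left for 24 h, then dosed with compound alongside tetracycline induction of mutant EGFP-TorsinA. They were incubated for 48 h, fixed in 4% paraformaldehyde, permeabilized and imaged for mislocalization (%pathology) and cell count.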

Row | Structure (SMILES) | % pathology change, negative = correction | Potency
20 | Nc1c(CC(=O)O)cccc1C(=O)c1ccc(Br)cc1 | -8.89% (inactive) | –
21 | O=C(O)/C=C\C(=O)O | 17% (inactive) | –
22 | [O-][n+]1ccccc1SSc1cccc[n+]1[O-] | – | 3.16 µM (active)
23 | CO[C@@]1(NC(=O)Cc2cccs2)C(=O)N2C(C(=O)O)=C(COC(N)=O)CS[C@@H]21 | 12.2% (inactive) | –
24 | Nc1nc2ccc([N+](=O)[O-])cc2s1 | 13% [at 91.7 µM] (inactive) | –
25 | C=CCCCCCCCCC(=O)O | -27.1% (inactive) | –
26 | CC1(C)S[C@@H]2[C@H](NC(=O)[C@H](N)c3ccccc3)C(=O)N2[C@H]1C(=O)O | 6.54% (inactive) | –
27 | Nc1ccc(C(=O)O)c(O)c1 | -5.64% (inactive) | –
28 | Cc1ccc(C(=O)c2ccc(CC(=O)O)n2C)cc1 | 4.65% (inactive) | –
29 | CC(=O)SCC(CC(=O)c1ccc(C)cc1)C(=O)O (stereo not drawn) | 0.115% (inactive) | –
30 | N=C(N)N | 0.92% (inactive) | –
31 | Nc1ccc(O)c([N+](=O)[O-])c1 | -22.8% [at 91.7 µM] (inactive) | –
32 | O=C(O)c1cc(O)c(O)c(O)c1 | -29% (inactive) | –
33 | CC(C(=O)O)c1ccc2c(c1)[nH]c1ccc(Cl)cc12 (stereo not drawn) | 0.338% (inactive) | –
34 | CCCCCCCCCCCC(=O)[O][Sn]([CH2]CCC)([CH2]CCC)[O]C(=O)CCCCCCCCCCC | -5.82% (inactive) | –
35 | CC(C(=O)O)c1ccc(C(=O)c2ccccc2)s1 (stereo not drawn) | -27.1% (inactive) | –
36 | O=Cc1ccc(O)c(O)c1O | -21.7% (inactive) | –
37 | CCCCCCCCCCCCCCCCCC(=O)O | 14.1% (inactive) | –
38 | CC(=O)c1ccc(OCC(=O)N2CCCCC2)cc1 | -24% (inactive) | –
39 | CCOC(=O)c1ccccc1O | 2.67% (inactive) | –

target: Cytochrome P450 2D6 (Homo sapiens) (UniProt P10635); test: Cytochrome P450 family 2 subfamily D member 6 (CYP2D6) small molecule antagonists: luciferase biochemical (cell-free) qHTS assay (AID 1645840); details: P450-Glo CYP2D6 enzyme, luciferin luminescence, 1 h; series mostly up to 57.4 µM; activity change, negative = inhibition: at the top concentration; also: nearly all actives have a fitted effect of over 55% in size; as to activity change, negative = inhibition: % is scaled to controls: 0 for no effect and ±100 for the full control effect
Method in brief: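 P450-Glo CYP2D6 system: proluciferin substrate converted by enzyme to luciferin, read by luminescence proportional to activity. Enzyme-substrate mix with compound 10 min at room temperature, then NADPH regeneration 1 h before detection reagent.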

Sequence of Cytochrome P450 2D6 (Homo sapiens) (P10635 whole entry, looked up): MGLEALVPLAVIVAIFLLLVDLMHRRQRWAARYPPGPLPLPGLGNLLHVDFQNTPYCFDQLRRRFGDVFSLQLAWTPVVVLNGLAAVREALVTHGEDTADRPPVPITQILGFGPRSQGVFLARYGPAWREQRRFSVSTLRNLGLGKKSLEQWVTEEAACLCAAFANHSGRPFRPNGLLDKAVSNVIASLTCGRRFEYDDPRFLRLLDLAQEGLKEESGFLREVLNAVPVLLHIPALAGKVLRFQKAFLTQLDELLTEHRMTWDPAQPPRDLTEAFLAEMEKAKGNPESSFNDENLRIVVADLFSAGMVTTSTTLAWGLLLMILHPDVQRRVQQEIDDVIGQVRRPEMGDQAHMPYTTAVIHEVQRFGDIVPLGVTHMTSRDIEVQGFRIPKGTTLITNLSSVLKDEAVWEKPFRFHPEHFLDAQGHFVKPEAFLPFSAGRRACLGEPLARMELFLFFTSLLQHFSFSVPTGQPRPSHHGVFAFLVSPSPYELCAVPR

Row | Structure (SMILES) | activity change, negative = inhibition | Potency
40 | Nc1c(CC(=O)O)cccc1C(=O)c1ccc(Br)cc1 | 4.69% (inactive) | –
41 | O=C(O)/C=C\C(=O)O | -10% (inactive) | –
42 | [O-][n+]1ccccc1SSc1cccc[n+]1[O-] | – | 1.34 µM (active)
43 | CO[C@@]1(NC(=O)Cc2cccs2)C(=O)N2C(C(=O)O)=C(COC(N)=O)CS[C@@H]21 | -3.38% (inactive) | –
44 | C=CCCCCCCCCC(=O)O | -1.84% (inactive) | –
45 | CC1(C)S[C@@H]2[C@H](NC(=O)[C@H](N)c3ccccc3)C(=O)N2[C@H]1C(=O)O | -7.17% (inactive) | –
46 | Nc1ccc(C(=O)O)c(O)c1 | 0.767% (inactive) | –
47 | Cc1ccc(C(=O)c2ccc(CC(=O)O)n2C)cc1 | – | inactive
48 | CC(=O)SCC(CC(=O)c1ccc(C)cc1)C(=O)O (stereo not drawn) | 2.68% (inactive) | –
49 | N=C(N)N | 8.6% (inactive) | –
50 | Nc1ccc(O)c([N+](=O)[O-])c1 | – | 32.9 µM (active)
51 | O=C(O)c1cc(O)c(O)c(O)c1 | 2.01% (inactive) | –
52 | CC(C(=O)O)c1ccc2c(c1)[nH]c1ccc(Cl)cc12 (stereo not drawn) | 3.82% (inactive) | –
53 | CCCCCCCCCCCC(=O)[O][Sn]([CH2]CCC)([CH2]CCC)[O]C(=O)CCCCCCCCCCC | -14.9% (inactive) | –
54 | CC(C(=O)O)c1ccc(C(=O)c2ccccc2)s1 (stereo not drawn) | -18.4% (inactive) | –
55 | O=Cc1ccc(O)c(O)c1O | -10.8% (inactive) | –
56 | CC(=O)c1ccc(OCC(=O)N2CCCCC2)cc1 | 2.34% (inactive) | –
57 | CCOC(=O)c1ccccc1O | 12.3% (inactive) | –

target: Cytochrome P450 2C9 (Homo sapiens) (UniProt P11712); test: Cytochrome P450 family 2 subfamily C member 9 (CYP2C9) small molecule antagonists: luciferase biochemical (cell-free) qHTS assay (AID 1645842); details: P450-Glo CYP2C9 enzyme assay, luciferin luminescence; series mostly up to 57.4 µM; activity change, negative = inhibition: at the top concentration; also: nearly all actives have a fitted effect of over 55% in size; as to activity change, negative = inhibition: % is scaled to controls: 0 for no effect and ±100 for the full control effect
Method in brief: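 P450-Glo CYP2C9 system: proluciferin substrate with enzyme in mix containing 0.4% BSA, 10 min at room temperature, then NADPH regeneration solution added and incubated 1 h at 37C. Detection reagent stopped reaction; luminescence read after 20 min as RLU.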

Sequence of Cytochrome P450 2C9 (Homo sapiens) (P11712 whole entry, looked up): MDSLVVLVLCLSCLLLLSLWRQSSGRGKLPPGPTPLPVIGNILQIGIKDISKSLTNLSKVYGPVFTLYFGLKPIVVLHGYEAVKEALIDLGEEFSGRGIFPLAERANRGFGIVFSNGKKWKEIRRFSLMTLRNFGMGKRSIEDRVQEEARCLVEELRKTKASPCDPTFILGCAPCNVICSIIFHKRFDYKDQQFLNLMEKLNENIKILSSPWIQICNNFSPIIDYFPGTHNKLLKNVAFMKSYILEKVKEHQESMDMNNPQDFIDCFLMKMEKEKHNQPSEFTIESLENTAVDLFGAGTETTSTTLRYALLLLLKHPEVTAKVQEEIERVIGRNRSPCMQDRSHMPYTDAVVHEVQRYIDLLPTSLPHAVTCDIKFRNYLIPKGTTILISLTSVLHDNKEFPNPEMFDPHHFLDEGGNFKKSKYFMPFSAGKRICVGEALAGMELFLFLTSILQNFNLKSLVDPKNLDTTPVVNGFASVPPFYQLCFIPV

Row | Structure (SMILES) | activity change, negative = inhibition | Potency
58 | Nc1c(CC(=O)O)cccc1C(=O)c1ccc(Br)cc1 | 5.39% (inactive) | –
59 | O=C(O)/C=C\C(=O)O | 8.7% (inactive) | –
60 | [O-][n+]1ccccc1SSc1cccc[n+]1[O-] | – | 1.34 µM (active)
61 | CO[C@@]1(NC(=O)Cc2cccs2)C(=O)N2C(C(=O)O)=C(COC(N)=O)CS[C@@H]21 | 8.34% (inactive) | –
62 | C=CCCCCCCCCC(=O)O | 2.7% (inactive) | –
63 | Nc1ccc(C(=O)O)c(O)c1 | 7.34% (inactive) | –
64 | Cc1ccc(C(=O)c2ccc(CC(=O)O)n2C)cc1 | – | inactive and 15.1 µM (active)
65 | N=C(N)N | -5.36% (inactive) | –
66 | Nc1ccc(O)c([N+](=O)[O-])c1 | – | 21.8 µM (active)
67 | O=C(O)c1cc(O)c(O)c(O)c1 | -2.96% (inactive) | –
68 | CC(C(=O)O)c1ccc2c(c1)[nH]c1ccc(Cl)cc12 (stereo not drawn) | 1.5% (inactive) | –
69 | CCCCCCCCCCCC(=O)[O][Sn]([CH2]CCC)([CH2]CCC)[O]C(=O)CCCCCCCCCCC | 12.6% (inactive) | –
70 | CC(C(=O)O)c1ccc(C(=O)c2ccccc2)s1 (stereo not drawn) | – | 15.5 µM (active)
71 | O=Cc1ccc(O)c(O)c1O | -12.9% (inactive) | –
72 | CC(=O)c1ccc(OCC(=O)N2CCCCC2)cc1 | 1.32% (inactive) | –
73 | CCOC(=O)c1ccccc1O | 12% (inactive) | –
